miR122 inh – miR-122 sensor activation; activation, % at 12.5 µM; 0.14% of 340,000 active; Huh7 psiCHECK-miR122 Renilla luciferase sensor, 48 h;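 active = mean activation of 30% or more, with every replicate also reaching 30%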;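 also: higher luciferase signal means stronger suppression of miR-122 activity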
Large screens that a line does not name were inactive. Only a selection was taken, and hits are over-represented in it overall.

C[C@H](O)C#Cc1cnc2c(c1)C(=O)N([C@H](C)CO)C[C@H](C)[C@H](CN(C)Cc1cncnc1)O2	none
C[C@@H]1CN([C@H](C)CO)S(=O)(=O)c2ccc(C3=CCCCC3)cc2O[C@@H]1CN(C)C(=O)CC1CC1	none
COc1ccc(S(=O)(=O)NCc2ccccn2)cc1NC(=O)c1ccc(C)cc1	none
C[C@@H]1CN([C@H](C)CO)S(=O)(=O)c2ccc(C#Cc3ccc(F)cc3)cc2O[C@H]1CN(C)S(C)(=O)=O	none
COC1=CC(=O)C=C(OC)C1=O	miR122 inh 57
COc1ccccc1-c1cnc2c(c1)C(=O)N([C@@H](C)CO)C[C@H](C)[C@@H](CN(C)CC1CCCC1)O2	none
CCc1ccccc1NC(=O)CN(C)C(=O)Cn1ncc(Cl)c(Cl)c1=O	miR122 inh 63
CO[C@@H]1CN(C)C(=O)c2cc(NC(=O)Nc3ccccc3)ccc2OC[C@H](C)NC[C@@H]1C	none
C[C@H](CO)N1C[C@H](C)[C@H](CN(C)Cc2cccnc2)Oc2cc(-c3ccccc3)ccc2S1(=O)=O	none
COc1cccc(NC(=O)N(C)C[C@H]2Oc3cc(-c4cccc(C(=O)N(C)C)c4)ccc3S(=O)(=O)N([C@H](C)CO)C[C@H]2C)c1	none
CC(C)NC(=O)Nc1ccc2c(c1)C(=O)N(C)[C@@H]1CC[C@@H](CC(=O)NCC(F)(F)F)O[C@@H]1CO2	miR122 inh 36.7
CCC(=O)Nc1ccc2c(c1)C(=O)N(C)C[C@@H](OC)[C@H](C)CN(Cc1ccccc1OC)[C@H](C)CO2	none
COc1cccc(OCc2cc(/C=N/Nc3ccc(C(=O)O)cc3)ccc2OC)c1	miR122 inh 46.8
CC(=O)N1[C@H](CN(C(=O)c2ccc(F)cc2)C(C)C)[C@H](c2ccccc2)[C@@H]1CO	miR122 inh 66.7
CCCC(=O)Nc1ccc2c(c1)OC[C@@H](C)N(C(C)=O)C[C@H](C)[C@@H](OC)CN(C)C2=O	none
COc1ccc(OC)c(S(=O)(=O)Nc2ccc(C(C)=O)cc2)c1	none
CO[C@@H]1CN(C)C(=O)c2cc(NC(=O)NC(C)C)ccc2OC[C@@H](C)N(C(=O)NC(C)C)C[C@@H]1C	none
COCC#Cc1ccc2c(c1)O[C@@H](CN(C)C(=O)COC)[C@H](C)CN([C@@H](C)CO)S2(=O)=O	none
C[C@@H]1CN([C@H](C)CO)C(=O)c2cc(C#Cc3ccccn3)cnc2O[C@H]1CN(C)Cc1cccnc1	none
CCC(=O)Nc1ccc2c(c1)OC[C@H](C)N(CCC(F)(F)F)C[C@@H](C)[C@H](OC)CN(C)C2=O	none
COc1ccccc1-c1cnc2c(c1)C(=O)N([C@H](C)CO)C[C@@H](C)[C@H](CN(C)Cc1ccccc1)O2	none
C[C@H](CO)N1C[C@H](C)[C@H](CN(C)Cc2cncnc2)Oc2cc(-c3cncnc3)ccc2S1(=O)=O	none
CO[C@@H]1CN(C)C(=O)c2cc(NC(C)=O)ccc2OC[C@H](C)N(C(=O)CN(C)C)C[C@@H]1C	none
COc1ccc(-c2cnc3c(c2)C(=O)N([C@@H](C)CO)C[C@@H](C)[C@H](CN(C)C(=O)C2CCOCC2)O3)cc1	none
Cc1noc(C)c1NC(=O)N(C)C[C@H]1Oc2ncc(C#CC3CCCCC3)cc2C(=O)N([C@H](C)CO)C[C@H]1C	none
C[C@H]1CN([C@@H](C)CO)C(=O)c2cc(C#Cc3ccccc3)cnc2O[C@H]1CN(C)C(=O)c1ccccn1	none
O=C(c1cccnc1)N1C[C@H]2[C@@H](c3ccccc31)[C@H](CO)N2C(=O)C1CCCC1	miR122 inh 40.0
C/C=C/c1ccc2c(c1)O[C@H](CN(C)C(=O)Cc1ccccn1)[C@@H](C)CN([C@H](C)CO)S2(=O)=O	none
C[C@@H]1CN([C@@H](C)CO)C(=O)c2cc(/C=C/c3ccccc3)cnc2O[C@H]1CN(C)Cc1ccccc1F	none
COCC(=O)Nc1ccc2c(c1)OC[C@H](C)NC[C@@H](C)[C@@H](OC)CN(C)C2=O	none
C/C=C/c1ccc2c(c1)O[C@@H](CN(C)S(C)(=O)=O)[C@@H](C)CN([C@@H](C)CO)S2(=O)=O	none
CN1[C@@H](CO)[C@@H]2c3ccccc3N(C(=O)Nc3cc(F)ccc3F)C[C@@H]21	miR122 inh 33
CO[C@H]1CN(C)C(=O)c2ccc(NC(=O)Nc3ccc(Cl)cc3)cc2OC[C@@H](C)N(C)C[C@H]1C	none
C[C@H](O)C#Cc1ccc2c(c1)O[C@H](CN(C)C)[C@H](C)CN([C@@H](C)CO)S2(=O)=O	none
COc1ccc(C(=O)N2C[C@H]3[C@@H](c4ccccc42)[C@@H](CO)N3C(=O)c2ccc(F)cc2)cc1	none
CCO/C=C1\N=C(c2ccc(F)cc2)OC1=O	miR122 inh 60
COc1ccccc1-c1ccc2c(c1)O[C@@H](CN(C)C(C)=O)[C@H](C)CN([C@@H](C)CO)S2(=O)=O	none
CNC[C@@H]1Oc2cc(C#CCC3CCCC3)ccc2S(=O)(=O)N([C@@H](C)CO)C[C@@H]1C	none
COc1cccc(C#Cc2ccc3c(c2)O[C@H](CN(C)S(=O)(=O)c2ccccc2F)[C@H](C)CN([C@@H](C)CO)S3(=O)=O)c1	none
C[C@H]1CN([C@@H](C)CO)C(=O)c2cc(C#Cc3ccccn3)cnc2O[C@@H]1CN(C)CC1CCOCC1	none
